Screening data from PubChem BioAssay.
CYP2C9 activ = activators of human CYP2C9; recombinant CYP2C9, luciferin-H conversion, luminescence; active compounds read high; factor 1 = untreated enzyme, 0 = blocked; AID 1024; activation factor at 5 µM; 96,000 tested, 1.4% active; P11712;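 active = activation factor of 2 or more for CYP2C9 at a 5 µM dose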;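 note: 0 = sulfaphenazole-blocked wells and 1 = vehicle-only wells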
CD11b adhes inh = inhibitors of human CD11b/CD18 binding to fibrinogen; K562 CD11b/CD18 adhesion to fibrinogen, ATPlite luminescence; Mn2+ added to activate the integrin; inhibition, % at 10 µM; P05107+P11215; 93,000 tested, 0.54% active;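 active = primary inhibition of 50% or more at 10 µM, then 40% or more on retest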
Mac1 fbg enh = CD11b/CD18-fibrinogen binding enhancement; K562 CD11b/CD18 adhesion to fibrinogen, ATPlite luminescence; activation, % at 10 µM; P05107+P11215; 93,000 tested, 0.07% active; AID 1499;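 active = 10 µM primary screen giving 50% or more activity, confirmed by 40% or more on retest at that dose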
CYP2C19 act = increases human CYP2C19 enzyme activity. P33261. recombinant CYP2C19, luciferin-H EGE luminescence; active compounds read high; 0 = fully inhibited enzyme, 1 = untreated enzyme. activation factor at 5 µM. 96,000 tested, under 10 active;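 active = activation factor of at least 2 at 5 µM in the primary screen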;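 note: 0 = wells with 2.5 mM tranylcypromine and 1 = vehicle-only wells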
Target sequence (P33261 whole entry, looked up): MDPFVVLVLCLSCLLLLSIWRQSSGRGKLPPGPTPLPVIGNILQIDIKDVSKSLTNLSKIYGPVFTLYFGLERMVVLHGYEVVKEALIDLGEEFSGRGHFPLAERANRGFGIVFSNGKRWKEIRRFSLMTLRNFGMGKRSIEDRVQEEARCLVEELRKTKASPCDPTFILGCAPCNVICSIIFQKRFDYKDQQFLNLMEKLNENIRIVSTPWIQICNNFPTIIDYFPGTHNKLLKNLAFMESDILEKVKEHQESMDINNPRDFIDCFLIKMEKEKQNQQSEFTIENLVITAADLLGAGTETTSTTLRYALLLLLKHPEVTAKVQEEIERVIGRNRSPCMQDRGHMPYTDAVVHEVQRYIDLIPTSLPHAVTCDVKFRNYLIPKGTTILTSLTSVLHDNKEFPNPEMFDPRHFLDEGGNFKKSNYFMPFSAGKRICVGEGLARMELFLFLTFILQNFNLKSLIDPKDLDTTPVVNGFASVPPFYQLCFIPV
CYP2C9 inhib = human CYP2C9 inhibition; P11712; CYP2C9 Supersomes, luciferin-H conversion, luminescence; inhibition, % at 5 µM; 96,000 tested, 20% active;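 active = blocking of liver enzyme CYP2C9 beyond about 50% at 5 µM, limit read from the data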
CYP2C19 inh = inhibitors of human CYP2C19. P33261. CYP2C19 Supersomes, luciferin-H EGE luminescence, 30 min. inhibition, % at 5 µM. 96,000 tested, 21% active. AID 778;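 active = CYP2C19 inhibition above a set limit at 5 µM in the primary screen, cut at about 50% in these data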;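 note: plate controls were negative control wells for no effect and 2.5 mM tranylcypromine positive control for full effect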
* marks the source's active call; other numbers are inactive results. The list is not random: actives were taken first. Their share in the collection is about 28%.

`COc1cc(C(=O)OCC(=O)Nc2cc(C)on2)ccc1OCc1ccccc1Cl` gave CYP2C9 activ 0.9, CD11b adhes inh -1, Mac1 fbg enh 3, CYP2C19 act 0.9, CYP2C9 inhib 6 and CYP2C19 inh 13.
Screening O=C(NCc1ccccc1)N[C@@H](Cc1ccccc1)C(=O)O returned CYP2C9 activ 1, CYP2C19 act 0.8, CYP2C9 inhib -4 and CYP2C19 inh 17.
`CCc1cccc(C)c1NC(=O)C1C2CCC(O2)C1C(=O)O` (centres undefined) gave CYP2C9 activ 1.1, CD11b adhes inh -7, Mac1 fbg enh 0, CYP2C19 act 1, CYP2C9 inhib -14 and CYP2C19 inh 0.
`CCC1Sc2ccccc2N(CC(=O)NCc2ccc3c(c2)OCO3)C1=O` (centres undefined) gave CYP2C9 activ 0.6, CD11b adhes inh -3, Mac1 fbg enh 1, CYP2C19 act 0.3, CYP2C9 inhib 40 and CYP2C19 inh 72*.
For CC(C)C(=O)Nc1ccc(NC(=O)c2ccccc2Cl)nc1 the results were CYP2C9 activ 1.2, CD11b adhes inh -3, Mac1 fbg enh 0, CYP2C19 act 0.9, CYP2C9 inhib -19 and CYP2C19 inh 5.
CCn1ncc(C2=NOC(C(=O)Nc3cccc(C(C)=O)c3)C2)c1C (centres undefined) was read as CYP2C9 activ 0.9, CD11b adhes inh 19, Mac1 fbg enh -4, CYP2C19 act 0.9, CYP2C9 inhib 9 and CYP2C19 inh 8.
CC(C)c1ccc(NC(=O)C2CC(=O)N=C(N)S2)cc1 (centres undefined) was read as CYP2C9 activ 1.1, CD11b adhes inh -5, Mac1 fbg enh -3, CYP2C19 act 1, CYP2C9 inhib -11 and CYP2C19 inh 2.
Screening CCOC(=O)c1sc2nccc(N(C)C)c2c1N=CNOCc1c(F)cccc1Cl returned CYP2C9 activ 0.1, CD11b adhes inh -5, Mac1 fbg enh 4, CYP2C19 act 0.2, CYP2C9 inhib 92* and CYP2C19 inh 77*.
Cc1ccc(S(=O)(=O)NCC2CCC(C(=O)NCc3ccco3)CC2)cc1 (centres undefined) was read as CYP2C9 activ 0.5, CD11b adhes inh -13, Mac1 fbg enh 9, CYP2C19 act 0.5, CYP2C9 inhib 46 and CYP2C19 inh 54*.
Screening COCCn1c(C)c(C(=O)O)sc1=S returned CYP2C9 activ 1.2, CD11b adhes inh -8, Mac1 fbg enh 3, CYP2C19 act 1.1, CYP2C9 inhib -16 and CYP2C19 inh -8.
Screening CC1CCCN(C(=O)C2CCN(S(=O)(=O)c3cccc4cccnc34)CC2)C1 (centres undefined) returned CYP2C9 activ 3.3*, CD11b adhes inh -1, Mac1 fbg enh 1, CYP2C19 act 0.5, CYP2C9 inhib -228 and CYP2C19 inh 49.
`COc1ccc(C2CC(c3ccc(Br)cc3)Nc3nc(N)nn32)cc1` (centres undefined) gave CYP2C9 activ 0.5, CD11b adhes inh -12, Mac1 fbg enh 4, CYP2C19 act 0.8, CYP2C9 inhib 51* and CYP2C19 inh 22.
For COc1ccc2c(c1[N+](=O)[O-])CCC/C2=N/OC(=O)c1cccc2ccccc12 the results were CYP2C9 activ 2*, CD11b adhes inh 3, Mac1 fbg enh -1, CYP2C19 act 0.9, CYP2C9 inhib -96 and CYP2C19 inh 8.
For COc1cc2[nH]c(=O)n(CCC(=O)N3CCc4ccccc4C3)c(=O)c2cc1OC the results were CYP2C9 activ 0.9, CD11b adhes inh 3, Mac1 fbg enh -3, CYP2C19 act 0.9, CYP2C9 inhib 14 and CYP2C19 inh 14.
`CCN(CC)S(=O)(=O)c1cccc(-c2nnc(SCCOc3ccccc3C)o2)c1` gave CYP2C9 activ 1.6, CD11b adhes inh 61, Mac1 fbg enh -3, CYP2C19 act 0.1, CYP2C9 inhib -65 and CYP2C19 inh 90*.
Screening Cc1nnc(SCC(=O)N/N=C/c2ccc(-c3ccc(C)c(Cl)c3)o2)s1 returned CD11b adhes inh -8 and Mac1 fbg enh -2.
CC1(C)CC(=O)c2cn3nc(C(F)(F)F)nc3nc2C1 was read as CYP2C9 activ 0.8, CD11b adhes inh 17, Mac1 fbg enh -3, CYP2C19 act 0.4, CYP2C9 inhib 15 and CYP2C19 inh 56*.
CCOC(=O)C1CCN(C(=O)CCCOc2ccccc2)CC1 was read as CYP2C9 activ 0.9, CD11b adhes inh 7, Mac1 fbg enh -5, CYP2C19 act 0.6, CYP2C9 inhib 7 and CYP2C19 inh 36.
`O=C(N1CCOCC1)C(F)(F)C(F)(F)C(F)(F)C(F)(F)C(=O)N1CCOCC1` gave CYP2C9 activ 1.1, CD11b adhes inh 1, Mac1 fbg enh -3, CYP2C19 act 1, CYP2C9 inhib -5 and CYP2C19 inh 1.
Cc1ccccc1C(=O)Oc1ccc(Sc2ccc(O)cc2)cc1 was read as CYP2C9 activ 1.2, CD11b adhes inh 4, Mac1 fbg enh -3, CYP2C19 act 0.9, CYP2C9 inhib -21 and CYP2C19 inh 7.
Screening Cc1cc2ncn(CC(O)COC3CCCCC3)c2cc1C (centres undefined) returned CYP2C9 activ 0.1, CD11b adhes inh 0, Mac1 fbg enh -4, CYP2C19 act 0.4, CYP2C9 inhib 86* and CYP2C19 inh 64*.
For Cc1nn(CC(=O)Nc2ccc(Cl)cn2)c(C)c1[N+](=O)[O-] the results were CYP2C9 activ 1.1, CD11b adhes inh -38, Mac1 fbg enh -4, CYP2C19 act 0.5, CYP2C9 inhib -6 and CYP2C19 inh 48.
Screening CC(=O)NC(Cc1c[nH]c2ccccc12)C(=O)OCC(=O)Nc1ccc2c(c1)OCO2 (centres undefined) returned CYP2C9 activ 0.3, CD11b adhes inh 3, Mac1 fbg enh 5, CYP2C19 act 0.6, CYP2C9 inhib 74* and CYP2C19 inh 39.
For COc1ccc(OC)c(CNC(=O)C2CCN(C(=O)N(C)C)CC2)c1 the results were CYP2C9 activ 1.3, CD11b adhes inh -2, Mac1 fbg enh 3, CYP2C19 act 0.9, CYP2C9 inhib -31 and CYP2C19 inh 12.
Screening NC(=O)c1ccsc1NC(=O)CSc1nc2ccccc2c(=O)n1CCCO returned CYP2C9 activ 0.4, CD11b adhes inh -1, Mac1 fbg enh 5, CYP2C19 act 0.6, CYP2C9 inhib 58* and CYP2C19 inh 44.
Screening O=C(N/N=C/C1C(c2ccccc2)C1(Cl)Cl)c1cccc(Br)c1 (centres undefined) returned CYP2C9 activ 0.3, CD11b adhes inh -5, Mac1 fbg enh 3, CYP2C19 act 0.8, CYP2C9 inhib 70* and CYP2C19 inh 18.
For COc1ccc2sc(N3C(=O)C4CC=C(C)CC4C3=O)nc2c1 (centres undefined) the results were CYP2C9 activ 0.2, CD11b adhes inh -14, Mac1 fbg enh 2, CYP2C19 act 0.4, CYP2C9 inhib 80* and CYP2C19 inh 61*.
For O=C1C2C3C=CC(C2C(=O)N1CCCO)C1C2C(=O)N(CCCO)C(=O)C2C31 (centres undefined) the results were CYP2C9 activ 1.1, CD11b adhes inh 8, Mac1 fbg enh -1, CYP2C19 act 1.1, CYP2C9 inhib -6 and CYP2C19 inh -12.
For COc1ccc(OCC(=O)NNC(=O)c2cccc(S(=O)(=O)N(C)C)c2)cc1 the results were CD11b adhes inh -10 and Mac1 fbg enh -1.
